In all, about 48,000 compounds went through this assay and about 13,000 (27%) showed an effect of 50% or more. The list shows a part of the results.

The test concerns Wolbachia pipientis. The experiment in a line: Anti-Wolbachia Cell-Based Screen. It counts as functional. Details: scale not given: in the data most compounds retested in dose-response had high values. The conditions noted are these: 5 µM.
As to `CNC(=O)[C@@H]1C[C@H]2CN(Cc3c(C)noc3C)C[C@H]2N1C(C)C.O=C(O)C(F)(F)F.O=C(O)C(F)(F)F`, the “Percent Effect” value was -23.54%. On to `O=C(O)C(F)(F)F.OCCN1CCOC2(CCCN(c3ncc(F)cn3)C2)C1` (stereo not given), for which the “Percent Effect” value is recorded as 13%. The figure for `O=C(O)C(F)(F)F.c1cnc(N2CCOCC3(CN(Cc4ccsc4)CCO3)C2)nc1` (stereo not given) is -6.179%. Next, `CCN1C[C@H]2N(c3ncccn3)CCC[C@@]2(C(=O)NCC2CC2)C1`: 121.2%; `Cn1cc(CN2C[C@H]3CCC[C@@H](CNc4ncccn4)[C@H]3C2)cn1.O=C(O)C(F)(F)F`: 111.9%; `Cc1nc(O)cc(CN2CC=C(c3cnn(-c4ccccc4)c3)CC2)n1`: 3.563%.

Take `Cc1nc(C2(NCC(=O)NCc3cccs3)CCCCC2)no1`: the “Percent Effect” value stood at 113.6%. In the case of `O=C(NC[C@H]1C[C@@H]2CCN1C[C@@H]2CN1CCCCC1)Nc1ccccc1`, the “Percent Effect” value is given as -4.847%. Next, `COc1cc(N2CC[C@@H]3[C@@H](CC2)OCCN3CC2CC2)ncn1`: 103%; `CO[C@@H]1CCN(S(=O)(=O)N(C)C)[C@@H]2CN(Cc3ccncc3)C[C@@H]21.O=C(O)C(F)(F)F.O=C(O)C(F)(F)F`: 7.733%. The figure for `CN(Cc1cc(C2CC2)on1)C(=O)CN1CC(c2ccccc2)CC1=O` (stereo not given) is -9.848%; for `Cc1cc(CN2CC[C@]3(C[C@@H](OCC(=O)N(C)C)CO3)C2)no1.O=C(O)C(F)(F)F` it is 25.8%. For the molecule `Fc1cnc(N2C[C@H]3CN(Cc4cccc(F)c4)C[C@H]3C2)nc1.O=C(O)C(F)(F)F.O=C(O)C(F)(F)F`, the “Percent Effect” value is reported as 5.307%. For the molecule `O=C1CSC(c2cccs2)c2cnn(C3CCCC3)c2N1` (stereo not given), the “Percent Effect” value came to 10.18%.

`COc1ccc(CCN)cc1-c1ccc(S(C)(=O)=O)cc1`: the “Percent Effect” value is on record as -7.949%. Next, `CCCN1CC[C@@H]2OC[C@H](C(=O)Nc3cccnc3)C[C@@H]2C1.O=C(O)C(F)(F)F.O=C(O)C(F)(F)F`: 103.7%. Next, `CCN(C)c1nccc(N2CCN[C@H]3CS(=O)(=O)C[C@H]32)n1`: -8.792%.

Regarding `CNC(=O)c1cn(C(C)(C)C)c2ncccc12`, the “Percent Effect” value was found to be 127%.

With `CCC(CC)CN1CCC2(CCCN(c3ncccn3)C2)C1` (stereo not given), the “Percent Effect” value is -25.35%. In the case of `COCCN1CCC2(C1)CN(c1ncc(F)cn1)C2.O=C(O)C(F)(F)F`, the “Percent Effect” value is 4.032%.

For `Cc1ccc(F)cc1CC(=O)N(CCN1CCOCC1)Cc1ccco1`, the “Percent Effect” value is listed as -4.12%. Next, `CN1CC[C@@H]2OC[C@H](C(=O)N(C)Cc3ccccn3)C[C@@H]2C1.O=C(O)C(F)(F)F.O=C(O)C(F)(F)F`: 91.38%. As for `Cc1cccc(CN2C(=O)C[C@H]3[C@@H]2CCN3Cc2cccs2)n1.O=C(O)C(F)(F)F.O=C(O)C(F)(F)F`, the “Percent Effect” value was 4.955%.

As to `Cc1cnc(N2CCN(C)c3ncccc3C2)nc1.O=C(O)C(F)(F)F`, the “Percent Effect” value is given as 1.496%. The figure for `CC[C@@H]1N(Cc2ccncc2)CCC[C@]12CCC(=O)N2C.O=C(O)C(F)(F)F.O=C(O)C(F)(F)F` is 105.4%; for `Cc1noc(C)c1CN1C[C@H](OCC2CC2)[C@H]2COC[C@H]21.O=C(O)C(F)(F)F` it is -11.17%; for `CC(C)(C)n1cc(C2=CCN(CCN3CCCCCC3)CC2)cn1` it is -14.66%.

For `O=C(O)C(F)(F)F.O=C(O)C(F)(F)F.O=C1CC[C@@H]2[C@@H](CCN2Cc2ccncc2)N1c1ccccc1`, the “Percent Effect” value is given as -23.66%. For `CC(C)(C)c1cc(=O)[nH]c(C2(N)CCCCC2)n1.Cl`, the “Percent Effect” value was determined as -23.57%. Next, `O=C(O)C(F)(F)F.O=C(O)C(F)(F)F.O=C1NCC[C@]12CN(Cc1cccnc1)C[C@H]2c1ccccc1`: -5.552%; `O=C1CO[C@@H]2CNC[C@H]2N1CC1CC1`: -15.76%.

With `CN(C)C(=O)CN1CCN(C(=O)Cc2csc(-c3ncccn3)n2)CC1`, the “Percent Effect” value was -5.623%.

Regarding `CC1CN(CCc2ccncc2)CCO1` (stereo not given), the “Percent Effect” value is recorded as 124.6%.

In the case of `COC[C@@H]1CCC[C@]12CN(Cc1cccc(C)n1)CCO2.O=C(O)C(F)(F)F.O=C(O)C(F)(F)F`, the “Percent Effect” value was 6.622%. For `CNC(=O)CN1CCO[C@H]2CN(C(=O)c3ccncc3F)C[C@H]21.O=C(O)C(F)(F)F`, the “Percent Effect” value is reported as -18.06%. Turning to `CC1CCN(C[C@H]2CN3CC[C@H]2C[C@@H]3CNC(=O)Nc2ccsc2)CC1`, the “Percent Effect” value is reported as 0.4847%. The figure for `CN1C(=O)C2(CCNCC2)c2cc(F)ccc21.Cl` is -10.96%; for `O=C1Nc2ccccc2CC12CCCN2Cc1cccnc1` (stereo not given) it is 106.6%. The figure for `CC(=O)N1CCC2(CC1)c1ncc(-c3cccnc3)n1CCN2C` is 84.46%; for `COCC1CC2(CCNCC2)CN1c1ncccn1` (stereo not given) it is -4.112%. Regarding `Cc1ccc(N2CCN(C)c3ncccc3C2)nn1.O=C(O)C(F)(F)F`, the “Percent Effect” value is listed as 6.797%. For `CO[C@@H]1CN(Cc2scnc2C)[C@@H]2CCCO[C@@H]21.O=C(O)C(F)(F)F.O=C(O)C(F)(F)F`, the “Percent Effect” value is -11.47%.

As to `CCc1noc(CC)c1CC(=O)N1CCN(C(C#N)C(C)C)CC1` (stereo not given), the “Percent Effect” value was -3.422%. Next, `CC(C)CN1CCC2(COCc3cnc(-c4ccccc4)nc32)C1.O=C(O)C(F)(F)F` (stereo not given): 105.5%; `COc1ncc(CN2CCC3(CCCN(CC4CCC4)C3)C2)cn1` (stereo not given): 83.26%; `CCOCC(O)CN1CCN(C(=O)Cc2ccc(C)nc2)CC1` (stereo not given): -10.97%. The figure for `O=C(c1ccco1)N1CCN2C[C@H](Oc3cncnc3)C[C@H]2C1` is 1.787%; for `CC1(C)C(C(=O)NCCC2CN(Cc3c[nH]cn3)CCO2)C1(C)C` (stereo not given) it is -1.625%.

For the molecule `CN1CCC2(COCc3cnc(N4CCOCC4)nc32)C1.O=C(O)C(F)(F)F` (stereo not given), the “Percent Effect” value was -0.9764%. Next, `CC(C)c1cc(N2CCCC3(CCN(C)C3)C2)ncn1` (stereo not given): 23.89%; `CN(C)c1nccc(N2CCO[C@H]3CN(Cc4ccsc4)C[C@H]32)n1.O=C(O)C(F)(F)F`: 12.89%. Next, `O=C(O)C(F)(F)F.c1cnc(N2CCOC3(COCCN(Cc4cc[nH]n4)C3)C2)nc1` (stereo not given): -4.382%. The figure for `Clc1cncc(N2CCN(Cc3ccon3)CC2)n1` is 98.12%; for `CN(C)CCN(C)C[C@H]1CN2CC[C@H]1C[C@@H]2CNC(=O)Nc1ccsc1` it is 9.133%.

With `COc1cccc([C@@H]2CCN(Cc3ccc4ccccc4n3)C[C@H]2O)c1`, the “Percent Effect” value is -2.697%. The figure for `Cn1cc(N2C(=O)CC[C@@H]3[C@H]2CCN3Cc2ccncc2)cn1.O=C(O)C(F)(F)F.O=C(O)C(F)(F)F` is -8.311%. The figure for `O=C(c1cn(Cc2ccccc2)c2ncccc12)N1CCCCC1` is 137.3%. Next, `C[C@H]1C[C@@H]2CCN(CC3CCOCC3)C[C@H]2O1`: -3.08%; `CCNC(=O)CCC(=O)NC(C)Cc1ccccc1Br` (stereo not given): 15.31%.

For the molecule `Cc1nnc([C@H]2CC[C@@H]3[C@@H](CCN3Cc3c(C)noc3C)O2)o1`, the “Percent Effect” value is listed as 0.6834%. Next, `COc1cccc(CC(C)NC(=O)NCCc2cccnc2)c1` (stereo not given): -9.147%. The figure for `Cc1cccc(CN2CC[C@@H]3[C@@H]2CCN3C(=O)Cc2cccs2)n1.O=C(O)C(F)(F)F.O=C(O)C(F)(F)F` is 101.6%; for `Cn1cc(CN2CCC3(CC2)C(=O)Nc2ccccc23)cn1.O=C(O)C(F)(F)F` it is -7.765%; for `O=C(Nc1ccccc1)[C@H]1CN2CC[C@H]1C[C@@H]2Cn1cc(CCO)nn1` it is -5.907%. Next, `CC(C)C(NC(=O)c1ccccc1)C(=O)N1CCC2(CC1)OCCO2` (stereo not given): -14.78%; `COCCN1CCN(c2ccc(C)nn2)Cc2ccc(C)nc21.O=C(O)C(F)(F)F.O=C(O)C(F)(F)F`: 113.9%. For `O=C(c1cn(Cc2ccccc2)c2ncccc12)N1CCOCC1`, the “Percent Effect” value is recorded as 115.6%. Consider `Cc1cc(NCCc2c[nH]cn2)nc(-c2cccnc2)n1`, for which the “Percent Effect” value is reported as 99.48%.

Consider `COCCn1c(C(=O)NC(C(N)=O)C(C)C)cc2ccccc21` (stereo not given), for which the “Percent Effect” value is -3.087%. The figure for `Fc1cccnc1N1CCOCC2(CCCNC2)C1` (stereo not given) is -2.668%. Next, `c1cc([C@H]2C[C@@H]3CCN(Cc4nccs4)C[C@H]3O2)ncn1`: -0.9402%; `CC(Cn1cncn1)NCc1ccc2nonc2c1` (stereo not given): -26.41%; `CNC(=O)[C@H]1C[C@@H]2CN(C(=O)c3cncc(C)c3)C[C@@H]2N1C`: -44.11%.

In the case of `O=C(Nc1cccnc1)[C@H]1CN(Cc2ccco2)C[C@H]2OCC[C@@H]12.O=C(O)C(F)(F)F.O=C(O)C(F)(F)F`, the “Percent Effect” value is listed as -18.85%. Consider `Cn1ccnc1CN1CC[C@H]2CO[C@H](CNc3ncccn3)[C@H]2C1.O=C(O)C(F)(F)F.O=C(O)C(F)(F)F.O=C(O)C(F)(F)F`, for which the “Percent Effect” value came out at 100.8%. Next, `Cc1noc(C)c1CN1CC[C@H]2OCC[C@@]2(C(=O)N2CCCO2)C1.O=C(O)C(F)(F)F`: -1.065%.

Consider `Cc1nc(CC(=O)N2CCN(C(C)c3ccccc3F)CC2)cs1` (stereo not given), for which the “Percent Effect” value is given as -7.662%. The figure for `O=S(=O)(C1CC1)N1CCC2(CCCN(Cc3ccccn3)C2)CC1` is 112.9%; for `O=C(NC[C@H]1C[C@@H]2CCN1C[C@@H]2CN1CCCCC1)c1ccco1` it is 3.904%. Next, `Cc1cccc(CN2C(=O)C[C@H]3[C@@H]2CCN3Cc2nccs2)n1.O=C(O)C(F)(F)F.O=C(O)C(F)(F)F`: 101.6%.

The record behind these values is ChEMBL document CHEMBL3988442, “University of Dundee, Small-Polar-MMV Screening Library” (2021).
